# Assay results as given in ChEMBL document CHEMBL4513216, “Probing the Open Global Health Chemical Diversity Library for Multistage-Active Starting Points for Next-Generation Antimalarials” (ACS Infect Dis, 2020).
# Out of some 69,000 compounds screened, about 8,600 (12%) showed an effect of 50% or more. Shown is part of a subset that was picked to be rich in strong results.
# Tested on: Plasmodium berghei
# Test: Screen against P. berghei liver stage (PbLuc), transformed with Luciferase, at 10uM
# Type: functional, HepG2
# Conditions: tested at 10 uM
row,SMILES,INHIBITION [%]
1,Cn1cc(CN2CCCC23CCN(C(=O)c2ccncc2)CC3)cn1,36.4
2,CCc1nc(C(=O)N2CCN(C)CC2)nn1-c1ccccc1Cl,34.7
3,Fc1ccc(-c2nc(CN3CCn4c(nnc4C4CC4)C3)co2)cc1,-21.7
4,Cc1cnccc1NCCNC(=O)C1CCCN(Cc2ccco2)C1 (stereo unspecified),24.3
5,Cc1cc(C(=O)N2CCC3(CC2)c2nc[nH]c2CCN3CC(C)C)no1,20.4
6,O=C(CCc1nccs1)N1CCN(c2cccnn2)CC1,1.77
7,COCc1ncn2c1CN(C(=O)Nc1ccccc1)CC2,-22.1
8,COC(=O)C(NC(=O)C1CCCC1)c1cc(F)ccc1F (stereo unspecified),29.4
9,CC(C(=O)N1CCCN(Cc2ccc(C#N)cc2)CC1)n1cncn1 (stereo unspecified),27.65
10,O=C(NCC1CC1)C1CCC2(CCN(C(=O)c3cccnc3)CC2)O1 (stereo unspecified),6.27
11,COc1cccc(C(=O)Nc2ccc(OC3CCN(C)CC3)cc2)c1,49.2
12,COCc1cnc2n1CCN(C(=O)c1cn(C)c3ccccc13)C2C (stereo unspecified),16.8
13,CCS(=O)(=O)N1CCc2ccc(NC(=O)NCc3ccccc3)cc21,-23.5
14,Cc1nn(C2CCCC2)c2c1C(c1ccc3c(c1)OCO3)SCC(=O)N2 (stereo unspecified),61.6
15,Cc1c(C2CC(=O)Nc3c2cnn3C(C)C)cnn1C (stereo unspecified),24.7
16,Cn1ccc(-c2cc(C(=O)N3CCC(O)CC3)c3ccccn23)n1,42.1
17,Cc1cc(Cn2c(=O)c3c(C(F)(F)F)cc(C)nc3n2C)on1,4.81
18,Cc1cnc(N2CCCC(O)C2)nc1-c1ccnn1C (stereo unspecified),16.6
19,CN1CCCCC1CCC(=O)NCCCn1nccc1C1CC1 (stereo unspecified),47.7
20,CN1CCC2(CC1)CN(C(=O)c1cccnc1)c1ccc(Cl)cc12,26.7
21,CC(Cc1ccc(C(F)(F)F)cc1)C(=O)N1CCCS1(=O)=O (stereo unspecified),-33.4
22,Cc1noc(C)c1CN1C[C@@H](NC(=O)N(C)C)[C@H](C(C)C)C1,-9.29

row,SMILES,INHIBITION [%]
1,CN(Cc1ccccc1CN1CCCC1)c1ncnc2[nH]ccc12,-42.1
2,Oc1nnc(-c2cccs2)c2sc(N3CCCCC3)nc12,54.3
3,Cc1c(C2CCCN(C(=O)c3ccn(C)n3)C2)n2c(nc1=O)CCC2 (stereo unspecified),-9.32
4,O=C1N(CC2CCCC2)CCC12CCN(c1ncc(F)cn1)CC2,8.74
5,CN(CCc1noc(C2CC2)n1)C(=O)CN1C(=O)COc2ccccc21,-37.9
6,Cc1ccc(OCCC(=O)NC2CCc3nccn3C2)cc1 (stereo unspecified),22.1
7,Cc1ncc(CN2CCCC(O)(c3ccc(F)cc3)CC2)n1C (stereo unspecified),21.255
8,CCOCC1CN(C(=O)c2ccco2)Cc2cnn(CC)c21 (stereo unspecified),78.8
9,Cc1cccc(OC2CCN(C(=O)NCc3cc[nH]n3)CC2)c1C,88.4
10,CC(C)(C)c1nc(CN2CCC(N3CCCCC3)CC2)no1,56.3
11,CC(OCC1CC1)C(=O)N1CCCN(Cc2cnn(C)c2)CC1 (stereo unspecified),60.5
12,O=C(O)c1ccc(S(=O)(=O)Nc2cnn(CC(F)(F)F)c2)cc1,72.8
13,CC(C)c1nn2c(-c3cnn(C)c3)nnc2s1,-14.2
14,Cc1ccc(NC(=O)Cc2cnc3n(C)c(=O)[nH]c(=O)n23)cc1,0.207
15,CSc1ccc(CCN2CCN([C@H]3CCCC[C@@H]3O)CC2)cc1,25.1
16,COc1ccc(C(C)N(C)Cc2c(C(C)(C)C)[nH]c3ncccc23)cc1 (stereo unspecified),-19
17,CN(CC(=O)Nc1ccncc1)C1CCCN(c2cccnn2)C1 (stereo unspecified),4.52
18,Cc1nn(C)c2cnn(Cc3ccc(C(=O)NCC4CC4)o3)c12,38.3
19,COc1ccc(CCCN(C)C(=O)c2cc(C(C)=O)c[nH]2)cc1OC,-46.6
20,COCC(=O)Nc1ccc(N2CCC(OC)CC2)c(C(F)(F)F)c1,30.3
21,Cn1ccc(C(=O)Nc2nccn2Cc2ccccc2Cl)cc1=O,9.91
22,CC1CN(Cc2cccnc2)CCN1c1ccc2nncn2n1 (stereo unspecified),16.9

row,SMILES,INHIBITION [%]
1,COc1cc(-c2cccc3c2OC(CN)C3)cc(OC)c1OC (stereo unspecified),48
2,O=C(Cc1ccccc1F)N1C[C@@H]2COC[C@]2(COc2cccnc2)C1,39.2
3,CCC(=O)NCC(=O)NCC1CCN(c2cc(Cl)ccc2C)C1 (stereo unspecified),23.73
4,CN(C)Cc1cnc2n1CCN(C(=O)Cc1cccc(F)c1)CC2,37.9
5,COCC(=O)N1CCCC2(CCN(c3cncnc3)C2=O)C1 (stereo unspecified),25.2
6,Cc1cc(C)n(CC2CCCN2C(=O)c2cccc(C#N)c2)n1 (stereo unspecified),-3.585
7,CCCc1nc(CN2CCOC(CNc3cccnn3)C2)cs1 (stereo unspecified),58.9
8,COCC1CN(c2ccncn2)Cc2cnn(CC3CCCC3)c21 (stereo unspecified),19.5
9,CCn1c(Cn2cncn2)nnc1C1CCN(CC2[C@H]3CNC[C@@H]23)CC1 (stereo partly specified),57.1
10,COc1ccc(F)c(F)c1C(=O)N1C[C@@H](CN(C)CCO)[C@@H](CO)C1,-1.38
11,CC(NC1(CNC(=O)NC2CC2)CCOCC1)c1ccccc1 (stereo unspecified),43.1
12,COc1ccc2c(ccn2CCC(=O)Nc2nc[nH]n2)c1,29.9
13,Cc1noc(C)c1-c1cc(CC2CCN(C(=O)c3cc[nH]n3)C2)ncn1 (stereo unspecified),21.9
14,Cc1noc(C)c1C(=O)NCCN1CCOCC1,-27.8
15,COCC(=O)N1CCCC2(CCN(c3ccccc3)C2=O)C1 (stereo unspecified),71.9
16,O[C@@H]1C[C@H]2CN(CC3CCCCC3)[C@H](Cc3ccccc3)CN2C1,16.2
17,Cc1nc2c(c(NCC(O)c3ccccc3Cl)n1)CCNCC2 (stereo unspecified),-32.6
18,Cc1cccc(C2(CNC(=O)C(C)S(C)(=O)=O)CCCC2)c1 (stereo unspecified),2.39
19,COc1ccc(CNC(=O)c2ccc(Br)cn2)cc1,49
20,O=C(c1cnco1)N1CCCC(Cc2cccc3ncccc23)C1 (stereo unspecified),51.2
21,Cc1nccn1Cc1cccc(CNC(=O)c2ccn(C)c(=O)c2)c1,53.8
22,Cc1cc(N2CCCC2)c(C#N)c(C)n1,4.62
